Inconclusive results are not listed. Active and inactive are the calls of the source. Unless noted, the call rests on the fitted dose curve; in most records, active means well fitted curve in either direction with a large enough effect (not every such curve was filed as active); inconclusive means small, poorly fitted or top-dose-only effect, or another doubt; inactive means flat fitted curve, though single readings scatter.
Columns and labels:
[1] = AP1 Signaling Pathway (AID 357); conditions: ME-180 AP-1-bla reporter, EGF-induced, beta-lactamase ratio, 5 h; at 17.2 µM (top of the series) unless noted;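 further: ME-180 reporter cells stimulated with EGF at its EC50 level; on the % scale 0 is the no-effect control and ±100 the full control effect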
Summary of the method: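 Cells are seeded overnight, exposed to compound titrations and an EC50 level of EGF for 5 hours at 37 °C, then loaded with CCF4 dye for 2.5 hours. Beta-lactamase activity under the AP-1 element is read as a blue/green ratio.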

[2] = Stat Signaling Pathway (AID 446); conditions: ME-180 (cervical carcinoma) SIE beta-lactamase reporter, IL-6 stimulated, 5 h; at 17.2 µM (top of the series) unless noted;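 further: ME-180 cervical cancer cells given 40 pM IL-6 alongside compound; SIE-controlled beta-lactamase reporter measured as 460/530 nm FRET emission ratio; on the % scale 0 is the no-effect control and ±100 the full control effect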
Summary of the method: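 FRET read-out (405 nm excitation, 460/530 nm emission) of a beta-lactamase reporter under a STAT-inducible element in ME-180 cervical carcinoma cells. Cells with compound receive 40 pM IL-6 for 5 h. Values are normalised to AC90 stimulation and AC90 JAK-inhibitor controls.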

[3] = target: Glucocorticoid receptor (Homo sapiens) (UniProt P04150); experiment: GR-GFP Redistribution (AID 450;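 active means compounds whose dose series gives a full or clear partial fitted curve of increased nuclear translocation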; further: potency means the concentration at half of the fitted maximal effect)
Chain of Glucocorticoid receptor (Homo sapiens) (P04150 whole entry, looked up): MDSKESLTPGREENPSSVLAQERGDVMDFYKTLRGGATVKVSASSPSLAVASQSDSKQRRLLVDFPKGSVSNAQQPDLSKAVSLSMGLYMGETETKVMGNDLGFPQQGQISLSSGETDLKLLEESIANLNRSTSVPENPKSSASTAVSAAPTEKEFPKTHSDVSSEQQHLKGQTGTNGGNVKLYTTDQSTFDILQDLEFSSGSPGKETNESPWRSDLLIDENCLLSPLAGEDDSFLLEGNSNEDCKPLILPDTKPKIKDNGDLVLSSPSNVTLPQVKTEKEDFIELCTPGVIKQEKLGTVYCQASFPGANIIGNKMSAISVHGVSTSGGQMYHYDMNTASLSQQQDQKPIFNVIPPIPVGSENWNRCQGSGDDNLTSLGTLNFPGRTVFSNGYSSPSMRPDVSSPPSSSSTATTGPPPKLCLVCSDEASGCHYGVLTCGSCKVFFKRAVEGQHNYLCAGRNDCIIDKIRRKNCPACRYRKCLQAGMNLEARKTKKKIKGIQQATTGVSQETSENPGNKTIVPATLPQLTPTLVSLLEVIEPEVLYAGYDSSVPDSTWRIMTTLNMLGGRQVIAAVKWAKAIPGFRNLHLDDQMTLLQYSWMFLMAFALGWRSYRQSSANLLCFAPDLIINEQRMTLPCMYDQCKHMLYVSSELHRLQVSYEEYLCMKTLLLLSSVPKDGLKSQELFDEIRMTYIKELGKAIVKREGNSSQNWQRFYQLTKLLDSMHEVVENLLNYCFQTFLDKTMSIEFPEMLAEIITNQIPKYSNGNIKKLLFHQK

[4] = target: Guanine nucleotide-binding protein G(i) subunit alpha-1 (Homo sapiens) (UniProt P63096); experiment: qHTS Assay for Inhibitors of RGS12 GoLoco Motif Activity (Green Fluorophore) (AID 879; active means well fitted curve in the direction sought with a large enough effect; an effect the other way counts as inactive or inconclusive;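 further: 0% = labeled peptide with Gαi1 and full inhibition = labeled peptide alone without protein; negative values mean loss of peptide binding seen as reduced polarization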)
Chain of Guanine nucleotide-binding protein G(i) subunit alpha-1 (Homo sapiens) (P63096 whole entry, looked up): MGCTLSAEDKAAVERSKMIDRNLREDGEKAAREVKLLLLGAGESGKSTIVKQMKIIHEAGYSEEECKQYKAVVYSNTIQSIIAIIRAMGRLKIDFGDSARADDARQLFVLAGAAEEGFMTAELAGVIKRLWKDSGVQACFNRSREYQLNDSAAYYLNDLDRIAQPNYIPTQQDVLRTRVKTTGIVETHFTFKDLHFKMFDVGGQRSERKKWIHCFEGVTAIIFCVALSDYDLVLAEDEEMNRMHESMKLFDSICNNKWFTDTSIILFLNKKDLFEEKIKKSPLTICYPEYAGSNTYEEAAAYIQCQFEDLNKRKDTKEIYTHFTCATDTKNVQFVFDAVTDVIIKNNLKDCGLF
Summary of the method: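 A drop in FITC polarization marked displacement of the FITC-tagged RGS12 GoLoco peptide (10 nM) from Gαi1 (50 nM). Compounds were incubated 10 min at room temperature in Tris pH 7.5 buffer containing 150 mM NaCl, 0.1 mM GDP and 0.05% NP40; unlabeled peptide titration served as control.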

[5] = qHTS Assay for Identification of Small Molecule Agonists for Thrombopoietin (TPO) Signaling Pathway (AID 917; active means well fitted curve in the direction sought with a large enough effect; an effect the other way counts as inactive or inconclusive; further: on the % scale 0 is the no-effect control and ±100 the full control effect)
Summary of the method: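 Stimulation at the TPO EC50 (26 pM final) was used to detect activators. Ba/F3 mouse cells bearing human TPO receptor and a luciferase reporter under the Glycoprotein IIb promoter were exposed to compounds for 24 hrs at 37 C.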

[6] = target: Muscarinic acetylcholine receptor M1 (Rattus norvegicus) (UniProt P08482); experiment: qHTS Assay for Antagonists of Acetylcholine Muscarinic M1 Receptor: Measurement of IP-One Response (AID 944; active means well fitted curve in the direction sought with a large enough effect; an effect the other way counts as inactive or inconclusive; further: nearly all actives have a fitted effect of over 75% in size)
Chain of Muscarinic acetylcholine receptor M1 (Rattus norvegicus) (P08482 whole entry, looked up): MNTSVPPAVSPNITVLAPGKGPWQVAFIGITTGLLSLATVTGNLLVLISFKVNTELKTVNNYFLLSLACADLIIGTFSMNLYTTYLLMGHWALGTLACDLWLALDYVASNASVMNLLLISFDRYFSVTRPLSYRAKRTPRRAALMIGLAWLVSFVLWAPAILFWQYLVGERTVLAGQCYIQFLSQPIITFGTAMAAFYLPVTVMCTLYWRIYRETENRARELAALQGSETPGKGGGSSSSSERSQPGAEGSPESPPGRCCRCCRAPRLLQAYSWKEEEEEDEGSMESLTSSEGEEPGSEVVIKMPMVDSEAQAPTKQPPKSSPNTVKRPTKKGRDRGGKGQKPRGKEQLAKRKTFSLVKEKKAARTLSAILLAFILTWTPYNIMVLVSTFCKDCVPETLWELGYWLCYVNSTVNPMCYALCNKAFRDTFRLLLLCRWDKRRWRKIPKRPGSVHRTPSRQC
Summary of the method: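 Read-out: HTRF competition between d2-IP1 and Eu-cryptate anti-IP1 antibody, emission 620 and 665 nm. Stimulus was carbachol, EC80 (200 nM), for 30 min in M1-CHO cells (rat receptor), after 10 min compound pre-treatment.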

[7] = target: Pyruvate kinase (Leishmania mexicana) (UniProt Q27686); experiment: qHTS Validation Assay for Inhibitors of Leishmania Mexicana Pyruvate Kinase (AID 945; active means well fitted curve in the direction sought with a large enough effect; an effect the other way counts as inactive or inconclusive;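 further: 0% = DMSO only neutral control wells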)
Chain of Pyruvate kinase (Leishmania mexicana) (Q27686 2-499 E452W): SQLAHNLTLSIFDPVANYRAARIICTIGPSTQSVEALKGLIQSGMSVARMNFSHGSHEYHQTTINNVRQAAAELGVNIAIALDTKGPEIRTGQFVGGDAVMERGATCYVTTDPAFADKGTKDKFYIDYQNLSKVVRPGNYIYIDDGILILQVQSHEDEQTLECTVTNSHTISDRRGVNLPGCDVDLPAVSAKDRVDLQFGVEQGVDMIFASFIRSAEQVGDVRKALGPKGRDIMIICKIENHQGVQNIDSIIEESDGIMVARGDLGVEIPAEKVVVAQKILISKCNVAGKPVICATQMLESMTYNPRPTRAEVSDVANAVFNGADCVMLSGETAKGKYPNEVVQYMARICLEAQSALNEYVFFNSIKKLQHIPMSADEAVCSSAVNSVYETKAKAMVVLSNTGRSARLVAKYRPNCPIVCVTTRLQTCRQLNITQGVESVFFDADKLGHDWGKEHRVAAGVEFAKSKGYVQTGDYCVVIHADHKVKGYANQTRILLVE
Summary of the method: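 Purified LmPYK (E451W mutant, 0.2 nM) was incubated 1 h at room temperature with 0.5 mM PEP and 0.1 mM ADP in 50 mM imidazole pH 7.2, 50 mM KCl, 7 mM MgCl2; ATP formed was read by PKLight luminescence, normalized to DMSO wells.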

[8] = target: Pyruvate kinase PKM (Homo sapiens) (UniProt P14618); experiment: qHTS Assay for Activators of Human Muscle Pyruvate Kinase (AID 954; active means well fitted curve in the direction sought with a large enough effect, not every such curve was filed as active;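 further: 0% = uninhibited enzyme and -100% = no enzyme or full thiadiazolimine inhibition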)
Chain of Pyruvate kinase PKM (Homo sapiens) (P14618 whole entry, looked up): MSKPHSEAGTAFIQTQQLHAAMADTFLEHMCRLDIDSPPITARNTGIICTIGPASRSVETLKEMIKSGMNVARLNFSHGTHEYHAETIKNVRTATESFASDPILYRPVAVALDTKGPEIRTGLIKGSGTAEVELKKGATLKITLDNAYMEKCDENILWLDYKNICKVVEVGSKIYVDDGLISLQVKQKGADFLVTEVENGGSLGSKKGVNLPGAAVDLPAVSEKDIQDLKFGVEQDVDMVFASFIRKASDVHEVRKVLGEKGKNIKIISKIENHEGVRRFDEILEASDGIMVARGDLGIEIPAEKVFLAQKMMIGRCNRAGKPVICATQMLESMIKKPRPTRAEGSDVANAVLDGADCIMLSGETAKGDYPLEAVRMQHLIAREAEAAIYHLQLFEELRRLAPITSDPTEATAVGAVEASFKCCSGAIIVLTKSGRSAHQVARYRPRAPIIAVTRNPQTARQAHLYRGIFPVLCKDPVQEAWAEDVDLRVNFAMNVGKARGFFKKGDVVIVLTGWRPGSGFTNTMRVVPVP
Summary of the method: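 ATP production by PKM2 detected via luciferase luminescence after 1 h room-temperature reaction (0.1 nM enzyme, PEP at Km 0.5 mM, ADP 0.1 mM, pH 7.2 imidazole buffer). Inhibition scaled to no-enzyme control; activation referenced to 0.3 nM enzyme wells.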

[9] = target: Alpha-galactosidase A (Homo sapiens) (UniProt P06280); experiment: Counterscreen for Glucocerebrosidase Inhibitors: qHTS Assay for Human alpha-Galactosidase at pH 4.5 (AID 992; active means well fitted curve in the direction sought with a large enough effect; an effect the other way counts as inactive or inconclusive; further: 0% is about no effect)
Chain of Alpha-galactosidase A (Homo sapiens) (P06280 whole entry, looked up): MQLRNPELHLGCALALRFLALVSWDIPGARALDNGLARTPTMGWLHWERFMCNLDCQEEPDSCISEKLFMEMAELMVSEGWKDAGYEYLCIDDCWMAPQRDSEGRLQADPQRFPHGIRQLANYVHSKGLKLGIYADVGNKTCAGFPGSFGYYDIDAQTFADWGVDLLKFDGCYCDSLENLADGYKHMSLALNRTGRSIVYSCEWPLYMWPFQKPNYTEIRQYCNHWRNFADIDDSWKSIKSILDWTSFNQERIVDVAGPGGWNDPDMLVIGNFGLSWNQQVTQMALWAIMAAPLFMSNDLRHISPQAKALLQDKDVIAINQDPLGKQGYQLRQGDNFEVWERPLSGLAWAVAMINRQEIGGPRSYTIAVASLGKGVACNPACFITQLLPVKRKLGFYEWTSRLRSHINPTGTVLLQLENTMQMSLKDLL
Summary of the method: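 Fluorogenic 1536-well qHTS at pH 4.5 (citrate, Tween-20): 2 nM enzyme, 80 uM 4-MU-alpha-galactoside, 20 min room temperature, NaOH/glycine stop. Titration 0.7 nM to 77 uM, data normalized to no-enzyme and full-activity controls, Hill-fitted AC50.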

[10] = target: alpha-glucosidase (Oryza sativa, rice) (UniProt Q653V4); experiment: Counterscreen for Glucocerebrosidase Inhibitors: qHTS Assay for Rice alpha-Glucosidase at pH 5.0 (AID 997; active means well fitted curve in the direction sought with a large enough effect; an effect the other way counts as inactive or inconclusive;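 further: 0% = full activity with enzyme and -100% = basal without enzyme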)
Summary of the method: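 Endpoint fluorogenic assay at pH 5.0: compounds (0.7 nM to 77 uM) titrated against 4 nM rice enzyme and 400 uM 4-MU-alpha-glucoside for 20 min at room temperature; NaOH/glycine stop, read ex 365/em 440 nm, Hill-fitted AC50.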

[11] = target: Cytochrome P450 3A4 (Homo sapiens) (UniProt P08684); experiment: qHTS Assay for Inhibitors and Substrates of Cytochrome P450 3A4 (AID 884; active means well fitted curve in the direction sought with a large enough effect; an effect the other way counts as inactive or inconclusive; further: potency means the concentration at half of the fitted maximal effect; nearly all actives have a fitted effect of over 50% in size)
Chain of Cytochrome P450 3A4 (Homo sapiens) (P08684 whole entry, looked up): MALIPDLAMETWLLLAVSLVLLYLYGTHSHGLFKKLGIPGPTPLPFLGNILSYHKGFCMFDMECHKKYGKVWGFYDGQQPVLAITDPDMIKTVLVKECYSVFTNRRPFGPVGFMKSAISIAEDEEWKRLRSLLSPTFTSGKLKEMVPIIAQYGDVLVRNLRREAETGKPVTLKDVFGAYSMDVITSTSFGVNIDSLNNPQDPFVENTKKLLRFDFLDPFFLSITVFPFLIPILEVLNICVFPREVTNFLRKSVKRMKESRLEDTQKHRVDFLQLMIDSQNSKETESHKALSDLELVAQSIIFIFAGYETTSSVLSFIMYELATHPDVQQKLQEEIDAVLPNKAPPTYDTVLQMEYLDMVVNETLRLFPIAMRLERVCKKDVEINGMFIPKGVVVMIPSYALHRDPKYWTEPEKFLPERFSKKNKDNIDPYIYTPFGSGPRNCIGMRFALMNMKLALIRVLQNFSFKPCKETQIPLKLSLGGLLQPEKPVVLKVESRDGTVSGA
Summary of the method: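 Luminescent readout of luciferin produced by CYP3A4 (20 nM) dealkylation of Luciferin-PPXE, 25 uM (its KM). NADPH-driven reaction ran 60 min at RT after 10 min compound preincubation; data scaled to 57 uM ketoconazole as 100% inhibition.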

[12] = target: Cytochrome P450 2C19 (Homo sapiens) (UniProt P33261); experiment: qHTS Assay for Inhibitors and Substrates of Cytochrome P450 2C19 (AID 899; active means well fitted curve in the direction sought with a large enough effect; an effect the other way counts as inactive or inconclusive; further: potency means the concentration at half of the fitted maximal effect; nearly all actives have a fitted effect of over 60% in size)
Chain of Cytochrome P450 2C19 (Homo sapiens) (P33261 whole entry, looked up): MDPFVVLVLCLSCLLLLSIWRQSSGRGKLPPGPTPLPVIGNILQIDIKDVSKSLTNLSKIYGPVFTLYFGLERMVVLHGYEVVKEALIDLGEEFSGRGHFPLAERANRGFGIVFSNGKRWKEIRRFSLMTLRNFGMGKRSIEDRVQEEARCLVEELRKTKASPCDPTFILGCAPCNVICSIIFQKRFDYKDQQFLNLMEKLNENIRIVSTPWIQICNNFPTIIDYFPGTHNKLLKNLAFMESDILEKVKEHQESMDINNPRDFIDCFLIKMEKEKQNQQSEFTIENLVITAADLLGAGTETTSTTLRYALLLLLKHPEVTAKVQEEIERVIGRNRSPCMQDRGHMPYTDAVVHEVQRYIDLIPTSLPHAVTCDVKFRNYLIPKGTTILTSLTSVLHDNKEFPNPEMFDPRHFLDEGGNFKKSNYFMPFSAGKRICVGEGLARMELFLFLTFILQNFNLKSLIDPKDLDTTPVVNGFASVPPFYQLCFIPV
Summary of the method: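 Signal comes from luciferase acting on luciferin released by CYP2C19-mediated hydroxylation of Luciferin-H EGE, 10uM (KM). Assay mix: 5nM enzyme, 50mM KPO4; 60 min at 37C with NADPH regeneration. Data normalized against 57uM ketoconazole.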

Cc1c(O)c(CN2CCCCC2)cc2c3c(c(=O)oc12)CCC3
inactive: activity change, negative = inhibition [1] 6.76% | activity, negative = inhibition [2] -1.68% | Potency [3] > 20.6 µM

CC(C)(C)OC(=O)NCCC(=O)Oc1ccc2ccc(=O)oc2c1
inactive: activity change, negative = inhibition [1] 16.1% | activity, negative = inhibition [2] 12.7% | Potency [3] > 20.6 µM

CC1(C)Cc2c(c(N3CCOCC3)nc3sc(C#N)c(N)c23)CS1
inactive: activity change, negative = inhibition [1] 11.7% | activity, negative = inhibition [2] -14.4% | Potency [3] > 20.6 µM

C1CCCN(CCCCN2CCCCCC2)CC1
inactive: activity change, negative = inhibition [1] 3.84% | activity, negative = inhibition [2] 16% | Potency [3] > 20.6 µM

C=CC[N+](C)(C)CCCNC(=O)/C=N/O
inactive: activity change, negative = inhibition [1] 6.86% | activity, negative = inhibition [2] 4.74% | Potency [3] > 20.6 µM

Cc1cccc(N(Cc2cc3ccccc3[nH]c2=O)C(=O)c2ccco2)c1C
inactive: activity change, negative = inhibition [1] -19.9% | activity, negative = inhibition [2] -17% | Potency [3] > 20.6 µM

Cc1ccc(-n2c(=O)c3c4c(sc3n3c(C)nnc23)COC(C(C)C)C4)cc1 (centres undefined)
inactive: activity change, negative = inhibition [1] -7.34% | activity, negative = inhibition [2] -0.5% | Potency [3] > 20.6 µM

CCCCNC(=O)N(C)c1nncnc1C(=O)NC
inactive: activity change, negative = inhibition [1] 16.6% | activity, negative = inhibition [2] 11.5% | Potency [3] > 20.6 µM

COCCCNC(=O)c1c(N)n(/N=C/c2ccccn2)c2nc3ccccc3nc12
inactive: activity change, negative = inhibition [1] -25.1% | activity, negative = inhibition [2] -10.3% | Potency [3] > 20.6 µM

CCOc1ccc2c(C)nc(NC3=NC(C)(C)C=C(C)N3)nc2c1
inactive: activity change, negative = inhibition [1] 26.3% | activity, negative = inhibition [2] 25.6% | Potency [3] > 20.6 µM

C=CCOC(=O)C(C#N)c1nc2ccccc2nc1N1CCN(c2ccccc2OCC)CC1 (centres undefined)
inactive: activity change, negative = inhibition [1] 9.88% | activity, negative = inhibition [2] 2.33% | Potency [3] > 20.6 µM

Cn1c(=O)c2c3c(sc2n2c(SCC(=O)c4ccc(Cl)cc4)nnc12)COC(C)(C)C3
inactive: activity change, negative = inhibition [1] -6.68% | activity, negative = inhibition [2] -0.164% | Potency [3] > 20.6 µM

CCCCCCn1cc(C(=O)O)c(=O)c2ccccc21
inactive: activity change, negative = inhibition [1] -9% | activity, negative = inhibition [2] 8.19% | Potency [3] > 20.6 µM

CN(C)CCCN1C(=O)C(=O)/C(=C(/O)c2ccccc2)C1c1ccccn1 (centres undefined)
inactive: activity change, negative = inhibition [1] 7% | activity, negative = inhibition [2] 4.69% | Potency [3] > 20.6 µM

CSC1=Nc2sc3c(c2C2=NCCN12)CC(C)(C)OC3
inactive: activity change, negative = inhibition [1] 26% | activity, negative = inhibition [2] 14.3% | Potency [3] > 20.6 µM

NC(=S)c1ccc[n+]([C@@H]2O[C@@H](COP(=O)([O-])OP(=O)(O)OC[C@@H]3O[C@@H](n4cnc5c(N)ncnc54)[C@@H](OP(=O)(O)O)[C@H]3O)[C@@H](O)[C@H]2O)c1
inactive: outcome [4] | Potency [5] | Potency [6] | Potency [7] | outcome [8] | outcome [9] | outcome [10]

CCOC(=O)C1=C(C)NC(C)=C(C(=O)OC)[C@H]1c1cccc(Cl)c1Cl
inactive: outcome [4] | Potency [7] | outcome [8] | outcome [9] | outcome [10]

NC(=O)/C(=C\c1ccncc1)c1cccc2ccccc12
active: Potency [11] 3.16 µM | Potency [12] 2.51 µM

— PubChem BioAssay (NCATS)
